Bioassay records: PubChem, National Center for Advancing Translational Sciences (NCATS)
Hits are enriched below; roughly 3% of the tested compounds scored in any of these assays.
Chronic BCR inh – qHTS Assay to Find Inhibitors of Chronic Active B-Cell Receptor Signaling | ABC-DLBCL IkBa-CBG/CBR reporter, luminescence ratio, 4 h | Potency, µM (series often up to 46.1 µM), inactives show top-dose activity change, negative = inhibition, usual class: inhibitors | hit rate 0.05% among 340,000; active = well fitted inhibition curve with a large enough effect in the signal ratio, with a control signal flat, not every such curve was filed as active; inconclusive = small, poorly fitted or top-dose-only effect, or effect the other way, or a change in a side signal; the % refers to the signal ratio;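 also: potency is read from the fitted curve at half-maximal effect; plate controls were basal doxycycline-induced cells for no effect and cells given 10 µM MG132 for full effect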
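Cell line TMD8 (human ABC DLBCL), stably expressing tet-inducible CBG68-IkBa fusion and CBR; IMDM/0.5% FBS; cpd up to 46 uM; dox induction, 4 h, 37C/5% CO2; dual luminescence; green/red ratio; MG132 control.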
KCNH2 WT inh – qHTS for Inhibitors of KCHN2 3.1: Wildtype qHTS; hit rate 0.37% among 340,000; activity change, % at 1.84 µM; U2OS, BacMam KCNH2, thallium flux FluxOr; stronger effect = lower value;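 active = maximum activity change below -70%; inconclusive = maximum activity change between -70% and -50%; inactive = maximum activity change above -50%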; also: % is scaled to controls: 0 for no effect and ±100 for the full control effect
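U2OS cells transduced with wild-type KCNH2 virus are loaded with FluxOr dye for 45 min, and thallium flux is measured in kinetic reads before and after stimulation buffer. Rate constants are normalized to DMSO controls.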
KCNH2 3.1 inh – qHTS for Inhibitors of KCHN2 3.1: Mutant qHTS; Potassium voltage-gated channel subfamily H member 2, brain isoform KCNH2 3.1 (human); activity change, % (tested at about 1.8 µM); hit rate 0.95% among 340,000; U2OS KCNH2 3.1, thallium flux FluxOr; stronger effect = lower value;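 active = maximum activity change below -70%; inconclusive = maximum activity change from -70% to -50%; inactive = maximum activity change above -50%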;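 also: thallium influx rate constant from kinetic fluorescence after stimulation buffer; % is scaled to controls: 0 for no effect and ±100 for the full control effect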
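Thallium flux read-out: FluxOr dye with Red40 quencher in HBSS/HEPES, 45 min at RT. Rate constants from kinetic reads were normalized to positive and negative DMSO controls. Cells: U2OS virally expressing the 3.1 isoform.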
ClpP mod – qHTS Assay for Activators of ClpP; ATP-dependent Clp protease proteolytic subunit (Bacillus subtilis (strain 168)), P80244; purified B. subtilis ClpP, FRET peptide cleavage, 20 min; Potency, µM (top dose mostly 57.5 µM), inactives show top-dose activity change, negative = active; hit rate 1.9% among 340,000; active = well fitted falling curve with a large enough effect; inconclusive = small, poorly fitted or top-dose-only effect; inactive = no such curve, though single readings can be large or run the other way; also: potency is read from the fitted curve at half-maximal effect; the source files actives as falling curves though it sought activators and does not explain the sign; nearly all actives have a fitted effect of over 65% in size
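Purified B. subtilis ClpP, 10 microg/mL final in Tris/HCl pH8 with KCl, BSA, glycerol and Tween-20, cleaved an Abz/nitrotyrosine-quenched decapeptide. Fluorescence (ex 320, em 430) was read at 0 and 20 min at room temperature. Delta was normalized to 5.8 microM ADEP and DMSO/no-enzyme controls.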
ALOX12 inh – Primary qHTS assay for inhibitors of human arachidonate 12S-lipoxygenase (ALOX12): Round 2 | Polyunsaturated fatty acid lipoxygenase ALOX12 (Homo sapiens), P18054 | purified 12hLO, xylenol orange hydroperoxide absorbance | Potency, µM (titrated, usually from 108 µM), inactives show at the top dose activity change, negative = inhibition, actives largely listed as inhibitors | hit rate 1.1% among 580,000; active = well fitted inhibition curve with a large enough effect; inconclusive = small, poorly fitted or top-dose-only effect, or another doubt; inactive = no such curve, though single readings can be large or run the other way; also: potency is read from the fitted curve at half-maximal effect; % is scaled to controls: 0 for no effect and ±100 for the full control effect
Target sequence (P18054 whole entry, looked up): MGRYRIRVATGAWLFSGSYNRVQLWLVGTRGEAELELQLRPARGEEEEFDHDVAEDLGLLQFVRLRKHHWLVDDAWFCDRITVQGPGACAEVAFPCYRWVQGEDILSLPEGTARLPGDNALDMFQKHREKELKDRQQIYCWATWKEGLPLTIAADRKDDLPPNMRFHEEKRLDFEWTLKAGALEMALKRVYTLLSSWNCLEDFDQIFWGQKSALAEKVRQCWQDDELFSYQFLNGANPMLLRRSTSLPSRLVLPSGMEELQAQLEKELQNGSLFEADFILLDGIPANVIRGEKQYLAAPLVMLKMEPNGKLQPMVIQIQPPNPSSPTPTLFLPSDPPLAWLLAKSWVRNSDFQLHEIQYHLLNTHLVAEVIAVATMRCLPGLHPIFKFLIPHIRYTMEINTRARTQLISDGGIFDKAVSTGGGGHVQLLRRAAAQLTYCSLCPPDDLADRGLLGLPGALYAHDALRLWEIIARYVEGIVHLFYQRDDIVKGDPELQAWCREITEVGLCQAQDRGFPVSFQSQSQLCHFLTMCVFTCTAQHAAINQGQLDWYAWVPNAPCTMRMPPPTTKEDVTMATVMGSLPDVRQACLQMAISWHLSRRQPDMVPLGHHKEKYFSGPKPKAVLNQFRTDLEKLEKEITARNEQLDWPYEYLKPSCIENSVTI
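Purified human 12hLO (150 nM final) in 25 mM Hepes, 0.01% Triton X-100, pH 7.0 was preincubated 15 min at room temperature with compound. Then 40 uM arachidonic acid was added, 30 min. Hydroperoxide was read by Fe-XO absorbance ratio 573/405 nm.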
LDHA block – qHTS assay for inhibitors of human lactate dehydrogenase; hit rate 0.15% among 480,000; AID 1347041, 2019; activity change, % (values are at about 110 or 230 µM); purified LDHA, NADH/diaphorase-resazurin fluorescence; stronger effect = lower value; in the data active = activity change below about -30%; inconclusive = mostly about -25% to -30%;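 also: plate controls were DMSO wells for no effect and wells without enzyme for full effect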
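Human LDH5 (2 nM) was incubated with 0.06 mM NADH and 0.2 mM pyruvate for 5 min at room temperature in Tris pH 7.4. Remaining NADH was coupled through diaphorase/resazurin, and resorufin fluorescence was read at 0 and 20 min.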
* = called active by the depositor; ? = inconclusive; . = no result given; ! = not confirmed by another sample; [ ] = dose if it differs, or a comment.

SMILES	Chronic BCR inh	KCNH2 WT inh	KCNH2 3.1 inh	ClpP mod	ALOX12 inh	LDHA block
N#C/C(=C\c1ccc(-c2ccccc2[N+](=O)[O-])o1)C(=O)N1CCOCC1	?	0	-79*	-4%	-10%	4
CSc1cccc(N/C=C/C(=O)c2ccc(C)c(C)c2)c1	.	.	.	.	?	6
N#Cc1cccnc1Oc1ccc(C(N)=O)cc1	.	.	.	.	3%	2
COc1cc(OC)cc(C(=O)NC(=S)Nc2ccc(N3CCCC3)cc2)c1	?	-8	1	2%	45µM*	8
COc1ccc(C(CC(=O)O)c2cc(OC)c(OC)c(OC)c2)cc1OC (centres undefined)	.	-3	-11	32µM*	?	-3
Nc1ccc(-c2nc3ccc(N)cc3s2)cc1	?	-5	1	.	-21%	10
FC(F)Sc1ccc(NC(=S)NCCCc2ccccc2)cc1	.	.	.	.	?	0
O=C(COc1ccc2c(c1)C(=O)CC1(CCCCC1)O2)NCc1ccccc1	2%	-6	-6	-17%	-23%	-2
Cc1ccc(NC(=O)NCC2CCN(Cc3cccc(Cl)c3)CC2)cc1Cl	0%	5	?	-3%	?	0
O=C(c1ccc2[nH]ccc2c1)N1CCN(Cc2ccccc2)CC1	.	.	.	.	-55%	-3
Cc1ccc(N2C(=O)[C@@H]3[C@H](C2=O)C2c4ccccc4C=CN2[C@@H]3C(=O)c2ccco2)c(C)c1 (some centres undefined)	0%	-11	-2	-5%	14µM*	14
CCOC(=O)Cn1c(=O)c2c(nc(-n3nc(C)cc3C)n2CC)n(C)c1=O	.	.	.	.	51%	3
COc1cccc(CN2CCN(c3ncccn3)CC2)c1	?	-10	-9	2%	0.79µM*	-15
c1ccc2c(-c3nc(-c4ccncc4)no3)cccc2c1	?	-16	5	32µM*	-14%	-3
CCc1cc(C(=O)NC(C)c2ccccc2)sc1C (centres undefined)	.	.	.	.	?	1
CNC(=O)/C(C#N)=C\c1ccc(CNS(=O)(=O)c2ccc(Cl)cc2)o1	4%	4	18	.	45µM*	-7
CCc1ccc(-c2cc(C(=O)NCc3ccccn3)c3ccccc3n2)cc1	?	-10	.	14µM*	-14%	5
COc1ccc2nc(S(=O)Cc3ncc(C)c(OC)c3C)[nH]c2c1 (centres undefined)	?	6	9	.	22µM*!	-1
CSc1ccc(N2CCN(CCCNC(=O)Nc3ccccc3F)CC2)cc1	-4%	38	-78*	0%	-3%	-12
Cc1ccc(C)c(NC(=O)C(c2ccccc2)N2CCN(CC(=O)N3CCOCC3)CC2)c1 (centres undefined)	6%	-36	-89*	-4%	-1%	-2
Cc1ccc2c(CC(=O)N(C)c3c(N)n(Cc4ccccc4)c(=O)[nH]c3=O)coc2c1	?	-1	-8	25µM*	?	-4
C[C@H]1[C@@H]2[C@@H](O)C([C@H](C)C(=O)N(C)CCC#N)CC[C@@]2(C)CC[C@@H]1NC(=O)c1ccncc1 (some centres undefined)	.	.	.	.	77%[176 µM]	.
COc1cccc(CN2C[C@@H](CO)[C@H](c3ccccn3)C2)c1OC	.	.	.	.	44%	.
COC(=O)c1[nH]c2ccc(Cl)cc2c1NC(=O)Oc1ccccc1	-4%	-14	12	10µM*	-26%	-1
